Records with an inconclusive call do not appear. Values without a mark were called inactive. Calls of active or inactive are those of the source. Calls come from the whole dose curve; as a rule, active = well fitted inhibition curve with a large enough effect; inconclusive = small, poorly fitted or top-dose-only effect; inactive = flat fitted curve, though single readings scatter.
The compounds below were run against Glutathione peroxidase 1 (Homo sapiens) (UniProt P07203) (assay: Primary qHTS Assay for Inhibitors of Recombinant Selenoprotein Glutathione Peroxidase 1 (GPX1) (AID 1845191; note: nearly all actives have a fitted effect of over 65% in size)). Settings: recombinant GPX1, GR-coupled NADPH fluorescence, 15 min; series mostly up to 48.8 µM; activity, negative = inhibition: at the top concentration.
In short: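 GR-coupled readout: NADPH consumption tracked by fluorescence, ex 340/em 450 nm, at t=0 and after 15 min at RT. Final mix 10 nM GPX1, 1 mM GSH, 0.5 mM CHP, 0.5 mM NADPH, 100 nM GR, 0.01% BSA, following 30 min enzyme–compound preincubation.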
% is set by controls: 0 for no effect and ±100 for the full control effect.

Glutathione peroxidase 1 (Homo sapiens), sequence (P07203 whole entry, looked up): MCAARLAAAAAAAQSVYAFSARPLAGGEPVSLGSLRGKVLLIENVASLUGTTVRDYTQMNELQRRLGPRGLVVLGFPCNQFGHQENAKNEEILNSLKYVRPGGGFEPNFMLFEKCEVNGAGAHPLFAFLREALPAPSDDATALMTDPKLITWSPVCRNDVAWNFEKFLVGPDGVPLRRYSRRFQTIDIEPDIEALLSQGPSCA

| SMILES | outcome | activity, negative = inhibition [%] |
| --- | --- | --- |
| N=C(N)c1ccc(N)cc1 | inactive |  |
| CCCCCCCCCCCCCCSCC(=O)O |  | -0.456 |
| NCCCNCCCCNCCCN |  | -0.29 |
| N[C@@H](CCCC(=O)O)C(=O)O |  | -10.4 |
| CC[n+]1c(/C=C/C=C2/N(C)c3ccccc3C2(C)C)sc2ccccc21 |  | 1.63 |
| Nc1nc2c(nc(Br)n2C2OC3COP(=O)(O)O[C@@H]3C2O)c(=O)[nH]1 (stereo partly specified) | inactive |  |
| COCc1nc2c([nH]1)c(=O)n(C)c(=O)n2CC(C)C |  | -1.42 |
| O=c1ccc2c(OCCCCc3ccccc3)c3ccoc3cc2o1 | inactive |  |
| CCCn1c(=O)c(C)cn2nc(N)nc12 | inactive |  |
| C=C(C)C1CC=C(C(=O)O)CC1 (stereo unspecified) |  | -12 |
| CC#CCOC(=O)c1c(C)nc2sc3c(c2c1N)CCC(O)C3 (stereo unspecified) | inactive |  |
| CC(N)=NCCCC[C@@H](N)C(=O)O |  | -22.7 |
| CCn1c(=O)[nH]c2cc(Cl)c(Cl)cc21 |  | -8.38 |
| CCCCCCCC/C=C\CCCCCCCC(=O)NCCc1ccc(O)c(O)c1 |  | -27.4 |
| O=C(c1ccc2c(c1)OCCO2)N1CCCCC1 | inactive |  |
| Cc1cccc(C2CN(C)CCc3c2cc(O)c(O)c3Cl)c1 (stereo unspecified) |  | -12.3 |
| CN(CC[C@@H](Oc1ccc(C(F)(F)F)cc1)c1ccccc1)CC(=O)O |  | -12.4 |
| CCCCS(=N)(=O)CC[C@H](N)C(=O)O (stereo partly specified) | inactive |  |
| N#CC(C#N)=C(N)/C(C#N)=C/c1ccc(O)cc1 |  | -18.7 |
| Cc1nc(N=Nc2cc(S(=O)(=O)O)c3cc([N+](=O)[O-])cc(S(=O)(=O)O)c3c2)c(COP(=O)(O)O)c(C=O)c1O |  | 2.77 |
| COc1ccc2c(c1)CCC1C2CC[C@@]2(C)C1CC[C@@H]2NCCCCCCN1C(=O)C=CC1=O (stereo partly specified) |  | 3.07 |
| COc1cc(C(O)C(=O)O)ccc1O (stereo unspecified) |  | -10.9 |
| CN1CCCC1CCOC(C)(c1ccccc1)c1ccc(Cl)cc1 (stereo unspecified) |  | -17.3 |
| O=C(O)C1=CCNCC1 |  | -3.27 |
| NCCS(=O)O |  | -21.4 |
| N=C(N)SCCN | inactive |  |

— PubChem BioAssay (NCATS)
